Among the test systems are NCI-H23 lung; NCI-H322M lung; HOP-62 NSCLC; NCI-H460 lung; HOP-92 NSCLC; NCI-H522 lung; A549/ATCC NSCLC; 786-0 renal; DU-145 prostate.
What all share (assay): NCI-60 one-dose screen, 48 h (100 = growth as untreated, 0 = no growth, -100 = all killed)
Conditions in all cases: 10 µM unless noted

For 15 molecules, growth results are on record in PubChem BioAssay (NCI).

The panel holds about 83,000 compounds, 20% with a hit somewhere; the sample as a whole holds those more often.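 Percent growth is the endpoint: 0 to 100 indicates growth inhibition (40 means 60% inhibition), 0 means no net growth, and negative values indicate cell death.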 Unmarked numbers belong to inactive results. Active and inactive are the calls of the source. How the source made its calls: active means growth percent below 10; inactive means the rest.

With `Cn1c(/C=C(\C#N)c2cccc(C(F)(F)F)c2)nc2c(N3CCOCC3)nc(Cl)nc21`, the growth in the assay with NCI-H23 lung is 16%; with NCI-H322M lung, 63.1%; in the assay with HOP-62 NSCLC, 34.1%; in the assay on NCI-H460 lung, 26.7%; with HOP-92 NSCLC, -77.4% (active); with NCI-H522 lung it was -56% (active). Moreover, the growth with A549/ATCC NSCLC was 33.6%; in the assay with 786-0 renal, -74.2% (active); with DU-145 prostate, -80.3% (active).
Take `O=c1c2cc(F)ccc2sc2c(NCCN3CCCC3)nc3ccccc3c12`: the growth was 77.1% in the assay with NCI-H23 lung; 69% in the assay on NCI-H322M lung; 67.6% with HOP-62 NSCLC; 12.3% in the assay on NCI-H460 lung; 27.5% in the assay with HOP-92 NSCLC; 63.8% in the assay on NCI-H522 lung. Also, the growth with A549/ATCC NSCLC was 53.7%; in the assay on 786-0 renal, 55.6%; with DU-145 prostate it was 45.8%.
For the molecule `CCN1CCN(C(=S)SCC(=O)Nc2nc3ccc(C)cc3s2)CC1`, the growth was 99.2% in the assay with NCI-H23 lung; 103% in the assay on NCI-H322M lung; 99.7% in the assay with HOP-62 NSCLC; 113% in the assay with NCI-H460 lung; 92.5% in the assay with HOP-92 NSCLC; 29.1% in the assay with NCI-H522 lung. The growth in the assay on A549/ATCC NSCLC is 103%; in the assay on 786-0 renal, 118%; in the assay on DU-145 prostate it was 113%.
With `COc1ccc2occ(C3=C(c4c[nH]c5ccccc45)C(=O)NC3=O)c2c1`, the growth was 62.2% in the assay with NCI-H23 lung; 79% in the assay with NCI-H322M lung; 41.6% in the assay with HOP-62 NSCLC; 22.5% in the assay with NCI-H460 lung; 67.2% in the assay on HOP-92 NSCLC; 33% in the assay with NCI-H522 lung. Moreover, the growth in the assay with A549/ATCC NSCLC was 40.8%; in the assay with 786-0 renal it was 74.7%; with DU-145 prostate, 92.1%.
With `O=C(/C=C/c1ccccc1)c1ccc(Nc2nc(NCCO)nc(Nc3ccc(Cl)cc3)n2)cc1`, the growth with NCI-H23 lung is 82.7%; with NCI-H322M lung it was 91.6%; in the assay on HOP-62 NSCLC it was 93.2%; with NCI-H460 lung it was 81%; in the assay with HOP-92 NSCLC, 96.2%; in the assay on NCI-H522 lung, 83.3%. Besides, the figures for the growth with A549/ATCC NSCLC, in the assay on 786-0 renal and in the assay with DU-145 prostate were 64.6%, 83.9% and 73.6%, respectively.
With `Cc1ccc2sc3c(NCCCNCCO)nc4ccccc4c3c(=O)c2c1`, the growth with NCI-H23 lung was 75.2%; in the assay on NCI-H322M lung, 73.1%; with HOP-62 NSCLC, 50.9%; in the assay on NCI-H460 lung, -81.6% (active); in the assay with HOP-92 NSCLC, 35.3%; in the assay on NCI-H522 lung it was 27.2%. The growth in the assay on A549/ATCC NSCLC was 0.19% (active); in the assay on 786-0 renal it was 54%; with DU-145 prostate, 4.48% (active).
For the molecule `C=C1C(=O)O[C@H]2[C@H]1CC/C(COC(=O)/C=C\C(=O)O)=C\CC[C@@]1(C)O[C@@H]21`, the growth is 98.9% with NCI-H23 lung; 105% with NCI-H322M lung; 99.2% in the assay on HOP-62 NSCLC; 107% with NCI-H460 lung; 108% in the assay on HOP-92 NSCLC; 97.5% in the assay with NCI-H522 lung. In addition, the results for the growth in the assay with A549/ATCC NSCLC, in the assay on 786-0 renal and in the assay on DU-145 prostate were 105%, 109% and 112%, respectively.
As to `COC(=O)c1c2c(c(C)[n+]([O-])c1C)C(=O)C(NCc1ccc(Br)cc1)=CC2=O`, the growth with NCI-H23 lung is 11%; in the assay with NCI-H322M lung, 28.7%; in the assay with HOP-62 NSCLC, 31.4%; in the assay on NCI-H460 lung, 3.51% (active); in the assay on HOP-92 NSCLC it was 78.1%; in the assay with NCI-H522 lung, 42.8%. For the same molecule, the growth was 18.2% in the assay with A549/ATCC NSCLC, 48.8% with 786-0 renal and 53.3% with DU-145 prostate.
With `O=C(NCc1ccco1)C1CN(c2ccc(Cl)cc2)N(c2ccc(Cl)cc2)C1=O` (stereo not given), the growth with NCI-H23 lung is 59.5%; in the assay with NCI-H322M lung, 68.2%; in the assay with HOP-62 NSCLC, 48.6%; in the assay with NCI-H460 lung it was 14.4%; in the assay with HOP-92 NSCLC, 78.1%; in the assay on NCI-H522 lung it was 39.3%. In addition, the values for the growth in the assay on A549/ATCC NSCLC, with 786-0 renal and in the assay with DU-145 prostate were 40.1%, 37.6% and 70.1%, respectively.
Turning to `O=CCCCC(O)C=O` (stereo not given), the growth was 96.3% with NCI-H23 lung; 109% with NCI-H322M lung; 95% in the assay with HOP-62 NSCLC; 101% with NCI-H460 lung; 107% with HOP-92 NSCLC; 107% with NCI-H522 lung. Further, the figures for the growth in the assay on A549/ATCC NSCLC, in the assay on 786-0 renal and with DU-145 prostate were 105%, 97.5% and 106%, respectively.
`Cn1c(/C=C(\C#N)c2ccccc2)nc2c(N3CCOCC3)nc(Cl)nc21`: the growth was 17.5% with NCI-H23 lung; 65.9% in the assay with NCI-H322M lung; 38% with HOP-62 NSCLC; 18.1% in the assay on NCI-H460 lung; -75.6% (active) in the assay on HOP-92 NSCLC; -57.5% (active) in the assay with NCI-H522 lung. The values for the growth in the assay with A549/ATCC NSCLC, with 786-0 renal and in the assay on DU-145 prostate were 30.4%, -71.4% (active) and -72.4% (active), respectively.
Take `Cc1cccc2c(=O)c3c(sc12)c(NCCN)nc1ccccc13`: the growth in the assay with NCI-H23 lung is -13.2% (active); in the assay on NCI-H322M lung, -38.3% (active); in the assay on HOP-62 NSCLC, -64.6% (active); with NCI-H460 lung, -75.3% (active); with HOP-92 NSCLC, 27.7%; with NCI-H522 lung it was -56.3% (active). Also, the figures for the growth in the assay with A549/ATCC NSCLC, in the assay on 786-0 renal and in the assay on DU-145 prostate were -75.2% (active), -37.4% (active) and -87.9% (active), respectively.
Consider `NCCNc1nc2ccc(F)cc2c2c(=O)c3cc(F)ccc3sc12`, for which the growth was 70.9% in the assay on NCI-H23 lung; 60.6% in the assay with NCI-H322M lung; 56.5% in the assay on HOP-62 NSCLC; -54.7% (active) in the assay with NCI-H460 lung; 17.4% with HOP-92 NSCLC; 30.9% with NCI-H522 lung. The growth in the assay on A549/ATCC NSCLC is 43.7%; in the assay with 786-0 renal, 58.6%; in the assay on DU-145 prostate, 7.23% (active).
For the molecule `CNCCNc1nc2ccccc2c2c(=O)c3cccc(C)c3sc12`, the growth in the assay with NCI-H23 lung is 58.2%; in the assay with NCI-H322M lung, 40.9%; in the assay with HOP-62 NSCLC, 25.6%; in the assay with NCI-H460 lung, 9.45% (active); in the assay on HOP-92 NSCLC, 44%; in the assay on NCI-H522 lung, 27.8%. In addition, the growth in the assay with A549/ATCC NSCLC is 35.7%; in the assay on 786-0 renal, 57.3%; with DU-145 prostate, 27.8%.
Consider `CCCCCCCCCCCCCCn1cc(C2=C(c3coc4ccc(OC)cc34)C(=O)NC2=O)c2ccccc21`, for which the growth was 96% in the assay on NCI-H23 lung; 99.7% in the assay on NCI-H322M lung; 103% in the assay on HOP-62 NSCLC; 98.5% in the assay on NCI-H460 lung; 107% with HOP-92 NSCLC; 90.3% in the assay with NCI-H522 lung. Also, the growth in the assay on A549/ATCC NSCLC is 96.6%; with 786-0 renal it was 97.6%; in the assay on DU-145 prostate it was 102%.
